Measured values taken from PubChem BioAssay (NCATS).
Records with an inconclusive call do not appear. The source made the active and inactive calls. Unless noted, calls follow the shape of the dose curve; as a rule, active = well fitted curve in either direction with a large enough effect (not every such curve was filed as active); inconclusive = small, poorly fitted or top-dose-only effect, or another doubt; inactive = flat fitted curve, though single readings scatter.

Experiments:
[1] = molecular target: Lysosomal acid glucosylceramidase (Homo sapiens) (UniProt P04062); experiment: Glucocerebrosidase-p2 (AID 348; in the data active = potency below about 10 µM; also: potency is read from the fitted curve at half-maximal effect); details: purified GBA, blue fluorogenic substrate, 40 min
Sequence of Lysosomal acid glucosylceramidase (Homo sapiens) (P04062 whole entry, looked up): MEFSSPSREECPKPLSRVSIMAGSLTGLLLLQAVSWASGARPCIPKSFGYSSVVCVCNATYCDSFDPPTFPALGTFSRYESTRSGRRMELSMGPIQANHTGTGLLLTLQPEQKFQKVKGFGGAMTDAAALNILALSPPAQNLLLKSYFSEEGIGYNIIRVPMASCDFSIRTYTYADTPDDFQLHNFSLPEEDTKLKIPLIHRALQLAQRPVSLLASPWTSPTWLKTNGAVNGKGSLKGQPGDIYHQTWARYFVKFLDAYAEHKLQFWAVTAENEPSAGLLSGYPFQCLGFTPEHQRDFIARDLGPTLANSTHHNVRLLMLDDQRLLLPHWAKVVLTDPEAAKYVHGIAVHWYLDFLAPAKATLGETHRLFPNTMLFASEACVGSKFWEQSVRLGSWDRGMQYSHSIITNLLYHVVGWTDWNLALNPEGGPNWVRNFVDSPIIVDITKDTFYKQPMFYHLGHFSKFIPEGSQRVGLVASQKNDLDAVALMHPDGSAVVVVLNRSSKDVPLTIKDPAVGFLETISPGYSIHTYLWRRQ
Procedure, shortened: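 Compounds titrated from 0.6 nM upwards against 0.2 nM enzyme in pH 5.9 citric acid/KH2PO4, taurocholate, tween-20; blue fluorogenic substrate 80 uM, 40 min room temperature, stopped and read Ex 365/Em 440 for AC50.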

[2] = AP1 Signaling Pathway (AID 357); details: ME-180 AP-1-bla reporter, EGF-induced, beta-lactamase ratio, 5 h; at 7.69 µM (top of the series) unless noted;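 also: ME-180 reporter cells stimulated with EGF at its EC50 level; % is scaled to controls: 0 for no effect and ±100 for the full control effect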
Procedure, shortened: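 Cells are seeded overnight, exposed to compound titrations and an EC50 level of EGF for 5 hours at 37 °C, then loaded with CCF4 dye for 2.5 hours. Beta-lactamase activity under the AP-1 element is read as a blue/green ratio.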

[3] = molecular target: Cytochrome P450 1A2 (Homo sapiens) (UniProt P05177); experiment: p450-cyp1a2 (AID 410; calls by dose curve; also: potency is read from the fitted curve at half-maximal effect;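 as to activity change, negative = inhibition: -100% = full effect of reference inhibitor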); details: recombinant CYP1A2, luciferin-ME demethylation, luminescence; series mostly up to 11.4 µM
Sequence of Cytochrome P450 1A2 (Homo sapiens) (P05177 whole entry, looked up): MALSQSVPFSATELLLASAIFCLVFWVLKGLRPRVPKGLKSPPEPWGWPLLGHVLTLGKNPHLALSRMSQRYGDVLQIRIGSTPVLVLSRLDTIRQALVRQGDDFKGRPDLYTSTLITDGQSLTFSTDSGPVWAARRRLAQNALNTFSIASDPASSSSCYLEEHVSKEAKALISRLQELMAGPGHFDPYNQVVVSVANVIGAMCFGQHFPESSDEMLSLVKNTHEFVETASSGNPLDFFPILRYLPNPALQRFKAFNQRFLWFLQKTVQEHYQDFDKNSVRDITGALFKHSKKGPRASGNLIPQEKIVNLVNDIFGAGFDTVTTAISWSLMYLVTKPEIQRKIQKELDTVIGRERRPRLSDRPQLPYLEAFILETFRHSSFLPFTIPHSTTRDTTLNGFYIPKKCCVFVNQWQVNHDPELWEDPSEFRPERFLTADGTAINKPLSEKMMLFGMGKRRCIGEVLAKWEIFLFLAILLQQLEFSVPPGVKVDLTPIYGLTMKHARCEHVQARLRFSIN
Procedure, shortened: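 Human CYP1A2 (20nM) demethylated Luciferin-ME at its Km (100uM) in 100mM KPO4. After 10 min compound preincubation, NADPH regeneration ran the reaction 60 min at room temperature. Luciferin was read by luminescence, normalized to 57 uM furafylline.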

[4] = NFAT Signaling Pathway (AID 444); details: Jurkat NFAT-bla M1, carbachol, beta-lactamase ratio, 5 h; at 7.69 µM (top of the series) unless noted;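 also: carbachol stimulus at about its EC50 of 1 µM final; % is scaled to controls: 0 for no effect and ±100 for the full control effect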
Procedure, shortened: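 Read-out: CCF4 FRET ratio (460 nm/530 nm) after 1 h RT dye loading, used for %activity and AC50 from titration series. Cells: Jurkat NFAT-β-lactamase/M1 line, treated with compound plus 1 uM carbachol for 5 h, 37 °C.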

[5] = molecular target: Glucocorticoid receptor (Homo sapiens) (UniProt P04150); experiment: GR-GFP Redistribution (AID 450;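 active = compounds whose dose series gives a full or clear partial fitted curve of increased nuclear translocation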; also: potency is read from the fitted curve at half-maximal effect); details: U2OS GR-GFP nuclear translocation, laser cytometry, 2 h
Sequence of Glucocorticoid receptor (Homo sapiens) (P04150 whole entry, looked up, the tested form may be a part): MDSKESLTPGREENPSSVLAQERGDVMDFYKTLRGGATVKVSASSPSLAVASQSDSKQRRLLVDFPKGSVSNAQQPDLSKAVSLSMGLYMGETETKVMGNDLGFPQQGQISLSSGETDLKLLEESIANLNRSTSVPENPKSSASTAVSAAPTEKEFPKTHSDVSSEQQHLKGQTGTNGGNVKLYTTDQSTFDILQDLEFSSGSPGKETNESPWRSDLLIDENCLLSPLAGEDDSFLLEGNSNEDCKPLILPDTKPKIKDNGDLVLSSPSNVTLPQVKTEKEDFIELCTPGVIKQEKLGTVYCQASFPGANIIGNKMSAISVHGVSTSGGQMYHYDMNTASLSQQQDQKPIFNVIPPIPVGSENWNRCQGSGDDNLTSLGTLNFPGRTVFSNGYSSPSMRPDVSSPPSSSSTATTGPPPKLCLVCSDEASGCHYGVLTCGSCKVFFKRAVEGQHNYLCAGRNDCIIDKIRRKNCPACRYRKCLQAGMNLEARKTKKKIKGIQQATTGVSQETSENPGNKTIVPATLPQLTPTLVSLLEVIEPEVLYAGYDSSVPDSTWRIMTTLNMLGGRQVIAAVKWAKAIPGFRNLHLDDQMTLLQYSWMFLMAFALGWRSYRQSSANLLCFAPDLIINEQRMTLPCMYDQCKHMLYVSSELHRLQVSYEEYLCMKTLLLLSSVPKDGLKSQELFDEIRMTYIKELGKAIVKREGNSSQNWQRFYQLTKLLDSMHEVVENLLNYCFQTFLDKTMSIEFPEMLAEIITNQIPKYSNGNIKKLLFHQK

[6] = molecular target: Glucocorticoid receptor (Homo sapiens) (UniProt P04150); experiment: GR-EFC Redistribution (AID 451; calls by dose curve; also: potency is read from the fitted curve at half-maximal effect); details: CHO-K1 GR-EFC translocation, beta-gal luminescence, 2 h
Procedure, shortened: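 Translocation of GR-ED fusion to nuclear EA restores b-gal, read by luminescence after 1 h room-temperature detection. Engineered CHO-K1 biosensor cells, 1,000/well, exposed 2 h at 37 C to titrations up to 46 uM final.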

[7] = molecular target: Mitogen-activated protein kinase 10 (Mus musculus) (UniProt Q61831); experiment: JNK3 AlphaScreen Assay (AID 530); details: JNK3 lysate, c-Jun phosphorylation; series mostly up to 11.4 µM;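 also: kinase came from lysate of stimulated human HepG2 cells; signal reports phosphorylation of biotinylated GST-cJun 1-79 at Ser73 with 10 µM ATP; % is scaled to controls: 0 for no effect and ±100 for the full control effect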
Procedure, shortened: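 Room-temperature AlphaScreen kinase assay; pre-activated HepG2 lysate as JNK3 source, biotin-GST-cJun(1-79) substrate, 10 uM ATP, compound 15 min preincubation.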

[8] = molecular target: 3',5'-cyclic-AMP phosphodiesterase 4B (Homo sapiens) (UniProt Q07343); experiment: qHTS Assay for Inhibitors of PDE-IV (AID 607; active = well fitted activation curve with a large enough effect in the main read-out, with a control signal flat, not every such curve was filed as active; also: % of control where 0% means no effect); details: HEK293 ACTOne CNG channel cells, membrane potential fluorescence; series mostly up to 22.9 µM
Sequence of 3',5'-cyclic-AMP phosphodiesterase 4B (Homo sapiens) (Q07343 whole entry, looked up): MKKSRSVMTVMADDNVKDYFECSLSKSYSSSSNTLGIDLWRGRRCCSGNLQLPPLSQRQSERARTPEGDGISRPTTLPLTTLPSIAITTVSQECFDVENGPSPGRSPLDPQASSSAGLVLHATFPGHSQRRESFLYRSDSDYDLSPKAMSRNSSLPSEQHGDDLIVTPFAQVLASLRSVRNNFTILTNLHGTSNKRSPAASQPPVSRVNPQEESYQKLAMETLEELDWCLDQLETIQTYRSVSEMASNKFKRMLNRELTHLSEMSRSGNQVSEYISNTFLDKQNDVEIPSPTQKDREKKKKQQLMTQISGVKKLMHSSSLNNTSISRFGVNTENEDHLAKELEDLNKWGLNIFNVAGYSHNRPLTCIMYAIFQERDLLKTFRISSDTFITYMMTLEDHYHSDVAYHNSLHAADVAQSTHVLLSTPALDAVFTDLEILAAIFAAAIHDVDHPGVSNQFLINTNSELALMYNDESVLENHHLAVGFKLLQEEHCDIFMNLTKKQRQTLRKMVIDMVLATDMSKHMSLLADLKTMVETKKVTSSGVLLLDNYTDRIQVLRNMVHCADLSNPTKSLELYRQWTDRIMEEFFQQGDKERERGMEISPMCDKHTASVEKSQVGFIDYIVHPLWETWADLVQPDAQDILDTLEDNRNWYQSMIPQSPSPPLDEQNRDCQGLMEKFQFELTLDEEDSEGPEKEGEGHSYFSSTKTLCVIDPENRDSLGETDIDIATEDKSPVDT
Procedure, shortened: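 ACTOne HEK293 cells carry a modified cAMP-gated CNG channel and express endogenous PDE4; plated 1000 cells/well, compounds up to 22.9 uM final. Membrane-potential dye fluorescence (ex 535/em 590) was read; parental cells received 10 uM forskolin + 100 uM RO 20-1724.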

[9] = molecular target: Cytochrome P450 2C9 (Homo sapiens) (UniProt P11712); experiment: qHTS Assay for Inhibitors and Substrates of Cytochrome P450 2C9 (AID 883; active = well fitted curve in the direction sought with a large enough effect; an effect the other way counts as inactive or inconclusive; also: potency is read from the fitted curve at half-maximal effect; nearly all actives have a fitted effect of over 60% in size); details: recombinant CYP2C9, luciferin-H luminescence, 60 min; series mostly up to 11.4 µM
Sequence of Cytochrome P450 2C9 (Homo sapiens) (P11712 whole entry, looked up): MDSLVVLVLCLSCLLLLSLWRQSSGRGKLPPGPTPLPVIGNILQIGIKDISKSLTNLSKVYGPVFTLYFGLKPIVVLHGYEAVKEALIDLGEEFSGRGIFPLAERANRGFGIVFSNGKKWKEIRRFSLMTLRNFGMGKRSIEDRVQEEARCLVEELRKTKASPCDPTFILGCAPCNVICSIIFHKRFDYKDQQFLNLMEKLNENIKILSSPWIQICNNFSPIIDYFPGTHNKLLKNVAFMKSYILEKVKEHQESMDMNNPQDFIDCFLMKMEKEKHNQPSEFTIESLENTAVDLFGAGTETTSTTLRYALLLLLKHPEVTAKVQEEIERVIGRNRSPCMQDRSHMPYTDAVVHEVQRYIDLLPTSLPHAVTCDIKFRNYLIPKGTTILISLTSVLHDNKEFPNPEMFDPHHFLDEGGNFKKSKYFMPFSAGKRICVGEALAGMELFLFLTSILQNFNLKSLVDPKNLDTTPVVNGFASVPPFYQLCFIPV
Procedure, shortened: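 Luminescent read-out of deoxyluciferin hydroxylation, normalized to 57uM sulphaphenazole (AC100). Reaction: 10nM enzyme, 100uM Luciferin-H (equal to KM), 25mM KPO4, 10 min compound preincubation, then 60 min with NADPH regeneration, both at 37C.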

[10] = molecular target: Cytochrome P450 3A4 (Homo sapiens) (UniProt P08684); experiment: qHTS Assay for Inhibitors and Substrates of Cytochrome P450 3A4 (AID 884; active = well fitted curve in the direction sought with a large enough effect; an effect the other way counts as inactive or inconclusive; also: potency is read from the fitted curve at half-maximal effect; nearly all actives have a fitted effect of over 50% in size); details: recombinant CYP3A4, Luciferin-PPXE luminescence; series mostly up to 57.1 µM
Sequence of Cytochrome P450 3A4 (Homo sapiens) (P08684 whole entry, looked up): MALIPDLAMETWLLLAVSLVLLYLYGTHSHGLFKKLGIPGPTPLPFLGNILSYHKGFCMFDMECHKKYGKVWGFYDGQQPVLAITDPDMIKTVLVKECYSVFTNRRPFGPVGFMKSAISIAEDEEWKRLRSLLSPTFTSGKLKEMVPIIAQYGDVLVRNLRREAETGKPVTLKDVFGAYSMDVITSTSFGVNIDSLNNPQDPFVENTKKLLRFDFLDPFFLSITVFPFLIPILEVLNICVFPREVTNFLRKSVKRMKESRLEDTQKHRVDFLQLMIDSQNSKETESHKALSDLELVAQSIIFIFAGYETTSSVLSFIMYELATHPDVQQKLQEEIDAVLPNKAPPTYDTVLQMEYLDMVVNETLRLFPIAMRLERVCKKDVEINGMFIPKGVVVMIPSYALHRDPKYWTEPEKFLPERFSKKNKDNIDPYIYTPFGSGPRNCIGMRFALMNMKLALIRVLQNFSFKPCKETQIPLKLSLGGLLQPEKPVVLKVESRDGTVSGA
Procedure, shortened: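 20 nM human CYP3A4 with 25 uM Luciferin-PPXE (at KM) in 200 mM KPO4, preincubated 10 min with compound; NADPH regeneration started a 60 min RT reaction. Luciferin detected by luminescence, normalized to 57 uM ketoconazole as full inhibition.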

[11] = molecular target: Cytochrome P450 3A4 (Homo sapiens) (UniProt P08684); experiment: qHTS Assay for Activators of Cytochrome P450 3A4 (AID 885; active = well fitted curve in the direction sought with a large enough effect; an effect the other way counts as inactive or inconclusive; also: nearly all actives have a fitted effect of over 65% in size); details: recombinant CYP3A4, Luciferin-PPXE luminescence, 60 min; series mostly up to 11.4 µM
Procedure, shortened: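 20nM CYP3A4 + 25uM Luciferin-PPXE (=KM), 200mM KPO4; cpd 10 min RT; NADPH regen, 60 min RT; stop w/ detection buffer, 20 min; luminescence. Normalized to 57 uM ketoconazole.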

[12] = Stat Signaling Pathway (AID 446); details: ME-180 SIE beta-lactamase reporter, IL-6 stimulated, 5 h; at 7.69 µM (top of the series) unless noted;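 also: ME-180 cervical cancer cells given 40 pM IL-6 alongside compound; SIE-controlled beta-lactamase reporter measured as 460/530 nm FRET emission ratio; % is scaled to controls: 0 for no effect and ±100 for the full control effect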
Procedure, shortened: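 ME-180 SIE-bla cells; overnight plating; cpd + IL-6 40 pM, 5 h, 37 C; LiveBLAzer 2.5 h RT; 460/530 nm emission ratio. Normalized to 300 pM IL-6 and 125 nM JAK inhibitor controls.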

[13] = molecular target: Cytochrome P450 2C19 (Homo sapiens) (UniProt P33261); experiment: qHTS Assay for Inhibitors and Substrates of Cytochrome P450 2C19 (AID 899; active = well fitted curve in the direction sought with a large enough effect; an effect the other way counts as inactive or inconclusive; also: nearly all actives have a fitted effect of over 60% in size; also: potency is read from the fitted curve at half-maximal effect); details: recombinant CYP2C19, luciferin-H EGE luminescence; series mostly up to 11.4 µM
Sequence of Cytochrome P450 2C19 (Homo sapiens) (P33261 whole entry, looked up): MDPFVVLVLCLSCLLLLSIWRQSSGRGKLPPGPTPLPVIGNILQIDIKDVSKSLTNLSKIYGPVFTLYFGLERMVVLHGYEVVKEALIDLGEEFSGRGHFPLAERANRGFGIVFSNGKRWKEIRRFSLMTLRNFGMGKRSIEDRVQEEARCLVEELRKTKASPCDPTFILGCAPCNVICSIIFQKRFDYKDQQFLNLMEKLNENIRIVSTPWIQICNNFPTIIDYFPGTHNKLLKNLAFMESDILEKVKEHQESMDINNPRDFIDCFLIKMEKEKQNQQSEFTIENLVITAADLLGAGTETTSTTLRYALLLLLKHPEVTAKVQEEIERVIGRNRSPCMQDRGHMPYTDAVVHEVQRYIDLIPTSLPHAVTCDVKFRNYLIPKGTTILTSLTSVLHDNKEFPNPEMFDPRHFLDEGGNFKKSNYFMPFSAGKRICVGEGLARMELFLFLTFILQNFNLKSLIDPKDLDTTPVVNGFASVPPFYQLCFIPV
Procedure, shortened: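 Luminescence readout of luciferin formed from 10uM Luciferin-H EGE (KM level) by 5 nM CYP2C19 in 50mM KPO4. 60 min NADPH-driven reaction at 37C after 10 min compound preincubation; data scaled to 57uM ketoconazole inhibition.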

[14] = molecular target: Cytochrome P450 2D6 (Homo sapiens) (UniProt P10635); experiment: qHTS Assay for Inhibitors and Substrates of Cytochrome P450 2D6 (AID 891; active = well fitted curve in the direction sought with a large enough effect; an effect the other way counts as inactive or inconclusive; also: potency is read from the fitted curve at half-maximal effect; nearly all actives have a fitted effect of over 60% in size); details: recombinant CYP2D6, luciferin-ME EGE luminescence; series mostly up to 11.4 µM
Sequence of Cytochrome P450 2D6 (Homo sapiens) (P10635 whole entry, looked up): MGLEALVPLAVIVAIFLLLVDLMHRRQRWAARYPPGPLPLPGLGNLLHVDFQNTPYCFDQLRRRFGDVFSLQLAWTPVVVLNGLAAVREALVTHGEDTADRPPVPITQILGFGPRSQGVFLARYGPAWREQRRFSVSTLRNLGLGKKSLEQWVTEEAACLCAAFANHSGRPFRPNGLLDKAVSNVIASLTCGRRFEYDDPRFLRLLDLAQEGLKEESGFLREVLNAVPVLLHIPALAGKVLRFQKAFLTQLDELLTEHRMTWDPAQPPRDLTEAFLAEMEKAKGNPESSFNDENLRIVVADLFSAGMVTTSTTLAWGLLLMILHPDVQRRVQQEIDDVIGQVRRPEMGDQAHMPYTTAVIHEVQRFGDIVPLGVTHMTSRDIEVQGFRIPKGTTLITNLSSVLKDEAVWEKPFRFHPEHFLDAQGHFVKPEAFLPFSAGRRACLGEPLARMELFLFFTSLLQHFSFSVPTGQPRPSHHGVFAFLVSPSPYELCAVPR
Procedure, shortened: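 Human CYP2D6 (5 nM) with 30 uM Luciferin-ME EGE (at Km) in 100 mM KPO4, compound preincubated 10 min, then NADPH regeneration system for 60 min at room temperature. Luciferin read by luminescence; normalized to 1.43 uM quinidine.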

NCCSc1nc2ccccc2s1
active: Potency [3] 0.316 µM | Potency [9] 1.58 µM | Potency [10] 3.16 µM
inactive: Potency [1] > 11.4 µM | activity change, negative = inhibition [2] 1.91% | activity change, negative = inhibition [4] 7.28% | Potency [5] > 46 µM | Potency [6] > 9.22 µM | Potency [7] | Potency [8] | Potency [11]

COCCn1c(=O)c(-c2ccc(OC)cc2)nc2cnc(OC)nc21
inactive: Potency [1] > 11.4 µM | activity change, negative = inhibition [2] 2.45% | activity change, negative = inhibition [4] 8.31% | Potency [5] > 9.22 µM | Potency [6] > 46 µM | Potency [7] | Potency [8]
active: Potency [3] 3.16 µM

CCNc1ncc2nc(C)c(=O)n(Cc3cccc(OC)c3)c2n1
active: Potency [3] 3.16 µM | Potency [10] 7.94 µM
inactive: Potency [1] > 11.4 µM | activity change, negative = inhibition [2] -13.2% | activity change, negative = inhibition [4] -2.59% | Potency [5] > 9.22 µM | Potency [6] > 46 µM | Potency [7] | Potency [8] | Potency [11]

NC(N)=NNC(=O)C(=O)O
inactive: Potency [1] > 11.4 µM | activity change, negative = inhibition [2] 2.05% | Potency [3] | activity change, negative = inhibition [4] 4.61% | Potency [5] > 46 µM | Potency [6] > 9.22 µM | Potency [7] | Potency [8]

c1ccc2c(c1)C(=Nc1ccc(N=C3c4ccccc4-c4ccccc43)cc1)c1ccccc1-2
inactive: Potency [1] > 11.4 µM | activity change, negative = inhibition [2] -0.81% | activity change, negative = inhibition [3] -19.6% [at 2.29 µM] | activity change, negative = inhibition [4] 10.5% | Potency [5] > 46 µM | Potency [6] > 9.22 µM | Potency [7] | Potency [8]

C[N+](C)(C)c1ncnc2c1ncn2[C@@H]1CCCCO1
inactive: Potency [1] > 11.4 µM | activity change, negative = inhibition [2] 10.7% | activity change, negative = inhibition [3] 2.3% [at 2.29 µM] | activity change, negative = inhibition [4] 5.08% | Potency [5] > 46 µM | Potency [6] > 9.22 µM | Potency [7] | Potency [8]

OC[C@@H]1O[C@H](n2cnc3c(/C=C(\O)c4ccccc4)ncnc32)[C@H](O)[C@@H]1O
active: Potency [3] 0.501 µM
inactive: Potency [1] > 11.4 µM | activity change, negative = inhibition [2] -7.91% | activity, negative = inhibition [12] -0.249% | Potency [5] > 46 µM | Potency [6] > 9.22 µM | Potency [7] | Potency [8]

CCc1c(O)c2c(c(O)c1C(C)=O)C(=O)c1c(cc(O)c(C(=O)O)c1C(=O)O)C2=O
inactive: Potency [1] > 11.4 µM | activity change, negative = inhibition [2] -2.41% | Potency [3] | activity, negative = inhibition [12] 5.45% | Potency [5] > 46 µM | Potency [6] > 9.22 µM | Potency [7] | Potency [8]

S=C(CSc1ccccc1)Nc1cccc2ccccc12
active: Potency [3] 1.26 µM | Potency [13] 0.794 µM
inactive: Potency [1] > 11.4 µM | activity change, negative = inhibition [2] 8.58% | activity change, negative = inhibition [4] -12.1% | Potency [5] > 46 µM | Potency [6] > 9.22 µM | Potency [7] | Potency [8] | Potency [11]

Cn1cnc([N+](=O)[O-])c1SCC(=O)O
inactive: Potency [1] > 11.4 µM | activity change, negative = inhibition [2] 3.98% | Potency [3] | activity change, negative = inhibition [4] 3.51% | Potency [5] > 46 µM | Potency [6] > 9.22 µM | Potency [7] | Potency [8] | Potency [13]

O=C(O)c1cc2c(cc1S(=O)(=O)O)[C@H]1[C@@H]([C@H]3[C@H]2[C@@]2(Cl)C(Cl)=C(Cl)[C@]3(Cl)C2(Cl)Cl)[C@]2(Cl)C(Cl)=C(Cl)[C@@]1(Cl)C2(Cl)Cl
inactive: Potency [1] > 11.4 µM | activity change, negative = inhibition [2] 5.22% | Potency [3] | activity, negative = inhibition [12] -4.58% | Potency [5] > 46 µM | Potency [6] > 9.22 µM | Potency [7]

CC(C)(C)c1ccc(NS(=O)(=O)c2ccc(N)cc2)cc1
active: Potency [3] 3.16 µM | Potency [13] 0.398 µM
inactive: Potency [1] > 11.4 µM | activity change, negative = inhibition [2] 3% | activity change, negative = inhibition [4] -2.46% | Potency [5] > 46 µM | Potency [6] > 9.22 µM | Potency [7] | Potency [8] | Potency [11]

Cn1c(Sc2ccc(-c3cccnc3)n2C)ccc1-c1cccnc1
inactive: Potency [1] > 11.4 µM | activity change, negative = inhibition [2] 1.8% | activity change, negative = inhibition [4] -29.9% | Potency [5] > 46 µM | Potency [6] > 9.22 µM | Potency [8] | Potency [11]
active: Potency [3] 0.398 µM | Potency [10] 0.631 µM

O=C(O)/C=C\C(=O)N1Cc2cc3ccccc3nc2C1
inactive: Potency [1] > 11.4 µM | activity change, negative = inhibition [2] 6.48% | Potency [3] | activity, negative = inhibition [12] 12.1% | Potency [5] > 46 µM | Potency [6] > 9.22 µM | Potency [7] | Potency [8]

O=C(O)CSc1ccn(Cc2ccccc2)c1
inactive: Potency [1] > 11.4 µM | activity change, negative = inhibition [2] -4.91% | Potency [3] | activity change, negative = inhibition [4] 1.69% | Potency [5] > 46 µM | Potency [6] > 9.22 µM | Potency [7] | Potency [8] | Potency [13]

CN(C)CCCN1c2ccccc2Sc2cnccc21
inactive: Potency [1] > 11.4 µM | activity change, negative = inhibition [2] 6.06% | activity change, negative = inhibition [4] -14.8% | Potency [5] > 46 µM | Potency [6] > 9.22 µM | Potency [7] | Potency [11]
active: Potency [3] 0.501 µM | Potency [10] 1.58 µM | Potency [14] 1.58 µM
